Laboratory results: PubChem BioAssay (NCI)
This is part of a sample that, as a whole, favours compounds with a hit. Of some 83,000 tested, about 20% had one in any assay.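 How to read the values: 0–100, growth inhibition (40 = 60% inhibited); 0, no net growth; -100 to 0, cell death (-40 = 40% of starting cells died; -100 = all dead).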 Unmarked numbers belong to inactive results. Activity calls are given as the source filed them. The calls were made as follows: active = growth percent below 10; inactive = the rest.

Test system: COLO 205 colon
Assay: NCI-60 one-dose screen, 48 h (100 = growth as untreated, 0 = no growth, -100 = all killed)
Conditions: 10 µM unless noted

SMILES	growth
COc1cc2c3c(c1)nc(C)n3CCC2	107%
Cc1sc2c(c1C)c(=O)nc1c(-c3nc4ccccc4s3)n[nH]n12	103%
COc1cc2c(cc1OCCCCCN1CCN(c3ncnc4ccccc34)CC1)N=CC1CCCN1C2=O (centres undefined)	-46.1% (active)
COc1cc2c(cc1OCCCCN1CCN(CC(=O)Nc3ccc(Cl)cc3C(=O)c3ccccc3Cl)CC1)N=CC1CCCN1C2=O (centres undefined)	-61.4% (active)
CCOC(=O)C1=C(C)NC(=O)NC1c1cc(=O)oc2ccc(C)cc12 (centres undefined)	105%
COc1ccc2nc3cc(Cl)ccc3c(Nc3ccc(N(C)C)cc3)c2c1	84.6%
C[C@@H](C[C@H](CCO)c1cc(C(F)(F)F)cc(C(F)(F)F)c1)c1ccc2ccccc2c1	97%
COc1ccc2c(CCCc3ccc(Cl)cc3Cl)c3[n+](cc2c1OC)CCc1cc2c(cc1-3)OCO2	-59.6% (active)
COc1cc2c(cc1OCCCCCCN1CCN(c3ncnc4ccccc34)CC1)N=CC1CCCN1C2=O (centres undefined)	-57.1% (active)
c1cc[n+](Cc2c3ccccc3cc3c2ccc2ccccc23)cc1	2.06% (active)
CC(C)[C@@H]1CC[C@]2(CO2)[C@@H]2C(=O)OCC(C(=O)O)=C[C@H]21	1.78% (active)
N#Cc1c(NC(=O)c2cccs2)[n+]([O-])c2ccc(F)cc2[n+]1[O-]	86.1%
CC(CCCC(=O)O)c1ccoc1 (centres undefined)	101%
CCCCCCCC(=O)SCC/C=C/[C@@H]1CC(=O)NCc2nc(co2)C2=N[C@@](C)(CS2)C(=O)N[C@@H](C(C)C)C(=O)O1	-41.3% (active)
Nc1c(C(=O)c2ccccc2)sc2nc(-c3cccs3)ccc12	-21.8% (active)
COc1ccc2c(CCCCC(c3ccccc3)c3ccccc3)c3[n+](cc2c1OC)CCc1cc2c(cc1-3)OCO2	-77.3% (active)
CC(C)(C)C(=O)OCOP(=O)(OCOC(=O)C(C)(C)C)C1CCCN(OC(=O)c2ccccc2)C1=O (centres undefined)	14.3%
O=C(Cc1ccccc1)Nc1nnc(NC2CCN(c3nnc(NC(=O)Cc4ccccc4)s3)CC2)s1	90.1%
CCCCCCC1(/C=N/NC(N)=O)NC(=O)NC1=O (centres undefined)	91.9%
CC(N)C(Cc1ccc(Cl)cc1)c1ccc(Cl)cc1 (centres undefined)	-81.2% (active)

SMILES	growth
CC(C)[C@@H](C)/C=C/[C@@H](C)[C@H]1CCC2=C3C=CC4=CC(=O)CC[C@]4(C)[C@H]3CC[C@@]21C	105%
CCOC(=O)C1=C(C)N=C2Sc3cc(OC(F)(F)F)ccc3N2[C@H]1c1ccccn1	36.7%
COC(=O)[C@]12CC[C@@H](C)[C@H](C)[C@@H]1C1=CC[C@@H]3[C@@]4(C)C(c5cnco5)=C[C@@](C)(CO)C4=CC[C@@]3(C)[C@]1(C)CC2	27.2%
C=C1C(=O)O[C@H]2[C@H]1CC/C(Cn1cc(-c3cc(C)c(C)cc3C)nn1)=C\CC[C@@]1(C)O[C@@H]21	-70.5% (active)
C=C1C(=O)O[C@H]2[C@H]1CC/C(CNC(=O)c1cc3cc(OC)ccc3[nH]1)=C\CC[C@@]1(C)O[C@@H]21	-73.6% (active)
C=CCC(=O)N[C@H](/C=C/C(=O)O)Cc1ccc(-c2cc(Cl)cc(Cl)c2)cc1	95.7%
NN1C(=O)CSC1=S	107%
CC(=O)C(C(C)=O)C(c1ccccc1)C(C(C)=O)C(C)=O	104%
COc1cc(NCCN(CC(C)C)CC(C)C)c2ncc(C)cc2c1	49.6%
COc1ccc2c(CCC(c3ccccc3)c3ccccc3)c3[n+](cc2c1OC)CCc1cc2c(cc1-3)OCO2	-58.8% (active)
O=C1CC(c2ccc3c(c2)OCO3)c2ncn(-c3ccc(Cl)cc3)c2N1 (centres undefined)	99.5%
Clc1nc(Cl)c2ncn(CC#CCn3cnc4c(Cl)nc(Cl)nc43)c2n1	-26.9% (active)
COc1ccc(C2CC(=O)c3c(O)c(OC)c(OC)c(OC)c3O2)c(O)c1 (centres undefined)	57.3%
C[N+](C)(CCOC(c1ccccc1)c1ccccc1)CC(=O)OCc1ccccc1	103%
Nc1c2c(c(O)c3c1=C(CO)C=N3)=NCCS2	-72.8% (active)
Cc1cccc(NC(=O)[C@@H]2c3ccccc3C(=O)N(c3ccc(Cl)cc3)[C@H]2c2ccc(Cl)cc2)n1	30.7%
CC(N)C(Cc1ccccc1)c1ccc(Cl)cc1 (centres undefined)	84.4%
C=CCCCC(=O)CCC(=O)OCC1O[C@@H](O[C@@H]2C(O)[C@@H](OC(C)=O)C(C)O[C@H]2O[C@H](CC=C)CCCCC)C(O)[C@@H](OC(=O)/C(C)=C/C)[C@@H]1OC(=O)/C=C/c1ccccc1 (some centres undefined)	-8.37% (active)
COc1ccc2c(c1OC)C(=O)O[C@@H]2[C@H]1c2c(c(C#CC#Cc3ccc(F)c(F)c3)c3c(c2OC)OCO3)CCN1C	84.7%
